Measurements: PMC5540273 (PLoS ONE, 2017)

The compounds below were run on T1, DCAMKL3. Settings: concentration: 1 μM, replicates: in singlicate; n = 1.
T1 construct: gene DCLK3
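Also: KINOMEscan kinase panel screen.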

**Q.** For `COc1cc2ncn(-c3cc(OCCCc4ccccc4)c(C(N)=O)s3)c2cc1OC` [GSK205189], which “%Inh” value is on record?
**A.** 1%

**Q.** With `O=C(Nc1n[nH]c2nc(-c3ccccc3)c(Cl)cc12)C1CC1` [SB-734909] as the compound, how does the “%Inh” value read?
**A.** 8%

**Q.** How did the “%Inh” value turn out when `COc1ccc(-c2cc3c(C)nc(N)nc3n([C@H]3CC[C@H](OCCO)CC3)c2=O)cn1` was run?
**A.** 0%

**Q.** `CCC(=O)c1c(-c2ccccc2)c2cc(Cl)ccc2c(=O)n1Cc1ccc(C(=O)O)cc1` was tested. Which “%Inh” value did it give?
**A.** 0%

**Q.** How did the “%Inh” value turn out when `Cc1nnc(-c2ccc(C)c(-c3ccc(C(=O)O)cc3)c2)o1` [GW608005] was run?
**A.** 0%

**Q.** For `Cc1ccccc1COc1cc(-n2cnc3cc(Cl)ccc32)sc1C(N)=O` [GW813349], which “%Inh” value is on record?
**A.** 10%

**Q.** With `Cc1ccc(Oc2ccc(Nc3ncnc4cc[nH]c34)cc2C)cn1` as the compound, how does the “%Inh” value read?
**A.** 0%

**Q.** For `CCCNC(=O)Nc1ccc(Oc2ncnc3ccn(C)c23)cc1`, which “%Inh” value is on record?
**A.** 0%

**Q.** With `COc1cc(Nc2nccc(N3CCC(NC(=O)C4COc5ccccc5O4)C3)n2)cc(OC)c1OC` (stereo not drawn) [GSK1379761] as the compound, how does the “%Inh” value read?
**A.** 0%

**Q.** For `COc1cc2ncn(-c3cc(OCc4ccc(S(C)(=O)=O)cc4)c(C(N)=O)s3)c2cc1OC` [GW869979], which “%Inh” value is on record?
**A.** 0%

**Q.** `COc1cc(Nc2ccnc3ccc(C(F)(F)F)cc23)cc(OC)c1OC` [GW577382] was tested. Which “%Inh” value did it give?
**A.** 2%

**Q.** With `O=C(Nc1n[nH]c2cc(-c3ccccc3F)ccc12)C1CC1` [SB-733371] as the compound, how does the “%Inh” value read?
**A.** 0%

**Q.** How did the “%Inh” value turn out when `COC(=O)c1c(-c2ccccc2)c2cc(C)ccc2c(=O)n1Cc1ccccc1` was run?
**A.** 0%

**Q.** With `FC(F)(F)c1ccc(-c2ncn(CCCN3CCOCC3)c2-c2ccncc2)cc1` [SB-217780] as the compound, how does the “%Inh” value read?
**A.** 4%

**Q.** For `Cl.NS(=O)(=O)c1cccc(Nc2cc(-c3ccc(F)cc3)n[nH]2)c1` [GW824645], which “%Inh” value is on record?
**A.** 0%

**Q.** With `COc1cccc(C2=C(N(C)c3ccccc3)C(=O)NC2=O)c1` [SB-334865] as the compound, how does the “%Inh” value read?
**A.** 16%

**Q.** How did the “%Inh” value turn out when `Cn1c(=O)c(F)c(Nc2ccc(I)cc2F)c2c(=O)n(OC[C@H](O)CO)cnc21` was run?
**A.** 20%

**Q.** Which “%Inh” value does the source give for `Fc1cccc(CSc2nnc(-c3ccc4c(c3)CCO4)o2)c1` here?
**A.** 0%

**Q.** For `Nc1ncnc2c1ncn2-c1cccc(F)c1` [SKF-97560], which “%Inh” value is on record?
**A.** 0%

**Q.** How did the “%Inh” value turn out when `COc1cc(OC)cc(-c2cc3cnc(N)nc3nc2NC(=O)NC(C)(C)C)c1` was run?
**A.** 0%

**Q.** With `CCc1nc(-c2cccc(C)c2)c(-c2ccncc2)s1` as the compound, how does the “%Inh” value read?
**A.** 4%

**Q.** How did the “%Inh” value turn out when `COc1ccc(Nc2nccc(N3CCC(NS(=O)(=O)c4ccc(NC(C)=O)cc4)C3)n2)cc1` (stereo not drawn) [GSK1379729] was run?
**A.** 53%

**Q.** `COc1ccc(-n2cnc3c(N)ncnc32)cc1` [SKF-97236] was tested. Which “%Inh” value did it give?
**A.** 9%

Each compound was assayed on DDR1. Settings: concentration: 1 μM, replicates: in singlicate; n = 1.

**Q.** With `CCc1ccc(-c2ccc3c(c2)-c2nn(C)cc2S(=O)(=O)N3C)cc1` as the compound, how does the “%Inh” value read?
**A.** 0%

**Q.** Which “%Inh” value does the source give for `Nc1n[nH]c2ncc(-c3ccccc3)cc12` [SB-517081] here?
**A.** 0%

**Q.** How did the “%Inh” value turn out when `Cc1nc(N(C)[C@H]2CN(C(=O)CC#N)CC[C@H]2C)c2cc[nH]c2n1` was run?
**A.** 28%

**Q.** Which “%Inh” value does the source give for `COc1ccc(-c2coc3ccc(-c4nnc(SCc5cccc(C#N)c5)o4)cc23)cc1` here?
**A.** 0%

**Q.** How did the “%Inh” value turn out when `CCC(=O)c1c(-c2ccccc2)c2cc(Cl)ccc2c(=O)n1Cc1cc(S(C)(=O)=O)n(CCC(C)(C)O)n1` was run?
**A.** 14%

**Q.** How did the “%Inh” value turn out when `COc1cc2ncn(-c3cc(OCc4ccncc4)c(C(N)=O)s3)c2cc1OC` [GSK336313] was run?
**A.** 0%

**Q.** Which “%Inh” value does the source give for `Nc1nccc2scc(-c3ccc4c(c3)CCN4C(=O)Cc3ccccc3)c12` [GSK2576924] here?
**A.** 43%

**Q.** For `COC(=O)c1c(-c2ccccc2)c2cc(Br)ccc2c(=O)n1Cc1ccc(S(C)(=O)=O)cc1`, which “%Inh” value is on record?
**A.** 29%

**Q.** Which “%Inh” value does the source give for `CCCC(=O)Nc1n[nH]c2ncc(-c3cccc4ccccc34)cc12` [SB-642057] here?
**A.** 3%

**Q.** For `O=C1NC(=O)C(c2ccccc2)=C1Nc1cccc(O)c1` [SB-390534], which “%Inh” value is on record?
**A.** 0%

**Q.** Which “%Inh” value does the source give for `Cc1nn2c(=O)cc(N3CCOCC3)nc2n1Cc1cccc(Cl)c1Cl` [GSK2342769] here?
**A.** 25%

**Q.** Which “%Inh” value does the source give for `C[C@@H]1CC[C@H](C(=O)NC2CCCCC2)CN1c1cc(-c2ccc3c(N)n[nH]c3c2)nc(N)n1` [GSK2291363] here?
**A.** 0%

**Q.** How did the “%Inh” value turn out when `Nc1ncnc2c1ncn2-c1cccc2ccccc12` [SKF-97184] was run?
**A.** 0%

**Q.** For `COc1cc2ncn(-c3cc(OCc4ccncc4Br)c(C(N)=O)s3)c2cc1OC` [GW854278], which “%Inh” value is on record?
**A.** 0%

**Q.** For `COc1cc2ncn(-c3cc(OCCCc4ccccc4)c(C(N)=O)s3)c2cc1OC` [GSK205189], which “%Inh” value is on record?
**A.** 2%

**Q.** `O=C(Nc1n[nH]c2nc(-c3ccccc3)c(Cl)cc12)C1CC1` [SB-734909] was tested. Which “%Inh” value did it give?
**A.** 17%

**Q.** Which “%Inh” value does the source give for `COc1ccc(-c2cc3c(C)nc(N)nc3n([C@H]3CC[C@H](OCCO)CC3)c2=O)cn1` here?
**A.** 0%

**Q.** With `CCC(=O)c1c(-c2ccccc2)c2cc(Cl)ccc2c(=O)n1Cc1ccc(C(=O)O)cc1` as the compound, how does the “%Inh” value read?
**A.** 24%

**Q.** How did the “%Inh” value turn out when `Cc1nnc(-c2ccc(C)c(-c3ccc(C(=O)O)cc3)c2)o1` [GW608005] was run?
**A.** 7%

**Q.** With `Cc1ccccc1COc1cc(-n2cnc3cc(Cl)ccc32)sc1C(N)=O` [GW813349] as the compound, how does the “%Inh” value read?
**A.** 0%

**Q.** Which “%Inh” value does the source give for `Cc1ccc(Oc2ccc(Nc3ncnc4cc[nH]c34)cc2C)cn1` here?
**A.** 0%

**Q.** How did the “%Inh” value turn out when `CCCNC(=O)Nc1ccc(Oc2ncnc3ccn(C)c23)cc1` was run?
**A.** 0%

**Q.** With `COc1cc(Nc2nccc(N3CCC(NC(=O)C4COc5ccccc5O4)C3)n2)cc(OC)c1OC` (stereo not drawn) [GSK1379761] as the compound, how does the “%Inh” value read?
**A.** 1%

**Q.** `COc1cc2ncn(-c3cc(OCc4ccc(S(C)(=O)=O)cc4)c(C(N)=O)s3)c2cc1OC` [GW869979] was tested. Which “%Inh” value did it give?
**A.** 20%

**Q.** `COc1cc(Nc2ccnc3ccc(C(F)(F)F)cc23)cc(OC)c1OC` [GW577382] was tested. Which “%Inh” value did it give?
**A.** 0%

**Q.** `O=C(Nc1n[nH]c2cc(-c3ccccc3F)ccc12)C1CC1` [SB-733371] was tested. Which “%Inh” value did it give?
**A.** 0%

**Q.** `COC(=O)c1c(-c2ccccc2)c2cc(C)ccc2c(=O)n1Cc1ccccc1` was tested. Which “%Inh” value did it give?
**A.** 60%

**Q.** Which “%Inh” value does the source give for `FC(F)(F)c1ccc(-c2ncn(CCCN3CCOCC3)c2-c2ccncc2)cc1` [SB-217780] here?
**A.** 5%

**Q.** For `Cl.NS(=O)(=O)c1cccc(Nc2cc(-c3ccc(F)cc3)n[nH]2)c1` [GW824645], which “%Inh” value is on record?
**A.** 0%

**Q.** For `COc1cccc(C2=C(N(C)c3ccccc3)C(=O)NC2=O)c1` [SB-334865], which “%Inh” value is on record?
**A.** 0%

**Q.** How did the “%Inh” value turn out when `Cn1c(=O)c(F)c(Nc2ccc(I)cc2F)c2c(=O)n(OC[C@H](O)CO)cnc21` was run?
**A.** 0%

**Q.** For `Fc1cccc(CSc2nnc(-c3ccc4c(c3)CCO4)o2)c1`, which “%Inh” value is on record?
**A.** 0%

**Q.** How did the “%Inh” value turn out when `Nc1ncnc2c1ncn2-c1cccc(F)c1` [SKF-97560] was run?
**A.** 18%

**Q.** Which “%Inh” value does the source give for `COc1cc(OC)cc(-c2cc3cnc(N)nc3nc2NC(=O)NC(C)(C)C)c1` here?
**A.** 68%

**Q.** Which “%Inh” value does the source give for `CCc1nc(-c2cccc(C)c2)c(-c2ccncc2)s1` here?
**A.** 30%

**Q.** With `COc1ccc(Nc2nccc(N3CCC(NS(=O)(=O)c4ccc(NC(C)=O)cc4)C3)n2)cc1` (stereo not drawn) [GSK1379729] as the compound, how does the “%Inh” value read?
**A.** 13%

**Q.** `COc1ccc(-n2cnc3c(N)ncnc32)cc1` [SKF-97236] was tested. Which “%Inh” value did it give?
**A.** 10%
